Measurements: PubChem BioAssay AID588742 (Southern Research Specialized Biocontainment Screening …, 2011)
About 410 (23%) of roughly 1,800 compounds were called active. No rule for the calls is given here. The list is a sample of the results. Entries with a potency or affinity are not part of this list.

Experiment: viability of Vero cells under compound – cytotoxicity control for flavivirus capping enzyme inhibitors (AID 588742)
Details: cytotoxicity counter-screen; series mostly up to 40 µM

| SMILES | outcome |
| --- | --- |
| COc1c(OC(C)=O)ccc(/C=N\NC(=O)c2ccc(Br)cc2)c1[N+](=O)[O-] | inactive |
| O=C(O/N=C1\CCCCC1c1ccc([N+](=O)[O-])cc1[N+](=O)[O-])c1c(F)cccc1F (stereo not drawn) | inactive |
| O=C(O)c1cc(/C=C/C(=O)c2cc(F)ccc2O)c2c(c1)COCO2 | inactive |
| Cc1cc(S(=O)(=O)ON2C(=O)c3ccccc3C2=O)ccc1F | inactive |
| Cc1cc(N2C(=O)C(O)=C(C(=O)c3ccco3)C2c2cccc(Oc3ccccc3)c2)no1 (stereo not drawn) | inactive |
| CCCCC1=CC2=CC(=O)C(C)(OC(=O)CC)C(=O)C2=CN1Cc1ccc(OC)cc1 (stereo not drawn) | inactive |
| O=C1C=CC2=C3c4cc(O)c(O)cc4CC3(O)COC2=C1O (stereo not drawn) | inactive |
| CCOC(=O)C1(C)/C(=N/Nc2cccc(Cl)c2)C(=O)C(=O)N1c1ccccc1 (stereo not drawn) | inactive |
| N=C1/C(=C\c2ccc(OC(=O)c3ccc(F)cc3)cc2)C(=O)N=C2SC(N3CCOCC3)=NN12 | inactive |
| O=C(N/N=C/C(Cl)=C/c1ccc([N+](=O)[O-])cc1)C(=O)Nc1ccccc1C(=O)O | inactive |
| O=C(CCN1C(=O)/C(=C/c2ccccc2Cl)SC1=S)Nc1ccccc1C(=O)O | inactive |
| O=C(O)CCCCCN1C(=O)C(O)=C(C(=O)/C=C/c2ccccc2)C1c1ccccc1[N+](=O)[O-] (stereo not drawn) | inactive |
| Oc1cc(-n2cccn2)c(O)cc1-n1cccn1 | inactive |
| CC(=O)Nc1ccc(NC(=O)CC2Nc3cccc4cccc(c34)NC2=O)cc1 (stereo not drawn) | inactive |
| COc1ccc(C2C=C(c3ccc(F)cc3)NC(=S)N2)cc1OC (stereo not drawn) | inactive |
| COC(=O)CCC(=O)OC1(C)C(=O)C2=CN(c3ccccc3)C(c3ccc(OC)cc3)=CC2=C(Br)C1=O (stereo not drawn) | inactive |
| O=c1[nH]c(/C=C/c2ccc(Cl)cc2Cl)c([N+](=O)[O-])c(=O)[nH]1 | inactive |
| CC1CCc2c(sc(N)c2C(N)=O)C1 (stereo not drawn) | inactive |
| CCC(C)c1ccc(NC(=O)Nc2cccnc2)cc1 (stereo not drawn) | inactive |
| CCOc1ccc(Nc2ccc(N)c(S(=O)(=O)O)c2)cc1 | inactive |
| O=C1C=C(Nc2ccccc2C(=O)O)c2ccccc2C1=O | inactive |
| NC(=S)NNc1cccc2cccnc12 | inactive |
| CN(C(=S)Nc1cccnc1)c1ccc(O)cc1 | inactive |
| O=c1cccccc1NCc1ccccc1 | inactive |
| Oc1ccc(NCc2ccc(OCc3ccccc3)cc2)cc1 | inactive |
| C#CCOc1c(/C=C\c2nc(O)c([N+](=O)[O-])c(=O)[nH]2)cc(Br)cc1OC | inactive |
| COC(=O)c1ccc(NC(=O)CCc2nnc3ccc(NCc4ccco4)nn23)cc1 | inactive |
| COc1ccc(OC)c(/C=C/c2c([N+](=O)[O-])c(=O)n(C)c(=O)n2C)c1 | inactive |
